Rows were chosen to be rich in hits. Some 3.5% of all compounds tested hit in one or more screens of this group.
mHTT-CaM PPI inh: mutant huntingtin-calmodulin interaction inhibitors – biochemical, AlphaScreen, primary screen; P42858; AlphaScreen His-mHTT/GST-CaM binding, luminescence; inhibition, % at 15 µM; 3.6% of 190,000 active; AID 1671202, 2021;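 note: 0% = both proteins with DMSO and 100% = one protein alone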
Pf apPOL inh: Pf-apPOL inhibitors, biochemical, fluorescence. inhibition, % at 10 µM. 0.25% of 210,000 active. AID 1794808, 2022. Recombinant Pf-apPOL, molecular beacon fluorescence, 1.5 h. Plasmodium falciparum apicoplast DNA polymerase (apPOL)
Active calls of the source: *; · = no result shown. Cut-off read from the data, not from the text of the source: active = inhibition above about 50%; inactive = the rest.

SMILES	mHTT-CaM PPI inh	Pf apPOL inh
CC(C)C(NC(=O)c1ccc(Cl)cc1Cl)C(C)C	-3.6	-1.8
Cc1cc(NC(=O)c2ccccc2)ccc1NC(=O)c1ccccc1	1.6	-4.8
N#Cc1ccc(/C=C2/SC(=Nc3ccccc3Cl)NC2=O)cc1	35.0	2.5
COc1ccccc1NC(=O)N1CCCC2(C1)Nc1ccccc1NC2=NC(C)(C)C (stereo unspecified)	66.8*	-3.7
CNC(=O)c1ccc(CN(C(C)C)C(C)C)o1	-1.7	2.1
CC(=O)Nc1c(C)ccc2c1C(C)CC21CCCC1 (stereo unspecified)	3.3	-0.8
CC(C)(C)CC(C)(C)NC(=O)c1cccc(N=Cc2ccccc2O)c1	·	3.1
COCCN=C1Nc2ccccc2NC12CCCN(C(=O)Cc1cccc(C)c1)C2 (stereo unspecified)	52.0*	-4.2
CCC(=O)NC(c1ccc(C(C)C)cc1)c1cc([N+](=O)[O-])c2cccnc2c1O (stereo unspecified)	100.0*	-7.6
O=[N+]([O-])c1ccc(-c2ccc(N=Cc3ccccc3)cc2)cc1	-4.0	18.6
CCOc1ccccc1NC(=O)CN(c1ccc(F)cc1)S(C)(=O)=O	-3.8	66.1*
Cn1c(C(=O)NCc2ccco2)cc2c1CCN(Cc1ccccc1)C2	48.3	-1.3
CC(C)(C)N=C1Nc2ccccc2NC12CCCN(C(=O)NCc1cccc(F)c1)C2 (stereo unspecified)	99.5*	-4.2
COc1cccc(-c2noc(C3CCCN3C(=O)Nc3cccc(Cl)c3)n2)c1 (stereo unspecified)	-8.2	-1.5
C=CCn1c(SCC(=O)O)nnc1-c1cccs1	50.2*	-5.4
O[C@H]1CN(CC2CCCCC2)[C@@H](c2ccc(Cl)cc2)C[C@@H]1n1cc(C2CC2)nn1	53.5*	-3.6
CSc1ccc(C=Nc2ccc3cc4ccc(N=Cc5ccc(SC)cc5)cc4nc3c2)cc1	11.7	·
COc1ccc(-c2cc(CNC(=O)c3c(-c4ccccc4Cl)noc3C)no2)cc1	4.4	-6.5
CCc1nc2c(NC(=O)NCc3ccc(F)cc3)cccn2n1	-10.7	0.7
COc1cc(OC)c(NC(=O)c2cn(-c3ccc(Cl)cc3)c(=O)c3ccccc23)cc1Cl	-8.0	-0.5
COc1ccc(CNC(=O)C2CC(=O)N(c3ccc4oc(C)nc4c3)C2)cc1OC (stereo unspecified)	0.9	-3.5
Cc1ccc(-c2ccc(CN3C(C)C(=O)N(Cc4cn(Cc5ccco5)nn4)CCS3(=O)=O)cc2)cc1 (stereo unspecified)	18.7	-7.3
CSC(=NCC1CC1)NC(C)(C)C	·	-1.6
COc1ccc(-c2c(C)oc3cc(O)ccc3c2=O)cc1	-5.4	62.3*
COc1cccc(CNC(=O)c2cc3c(n2C)CCN(Cc2ccc(F)cc2)C3)c1OC	25.1	-8.4
SMILES	mHTT-CaM PPI inh	Pf apPOL inh
COc1cc(Sc2ccc(Cl)cc2)ccc1[N+](=O)[O-]	·	-6.5
CCOc1ccc2cc(C(N)=O)c(=Nc3ccccc3C)oc2c1	23.0	1.4
Cc1cccc(CNC(=O)c2ccc3c(c2)NC(=O)C2CCCCN32)c1 (stereo unspecified)	-3.2	-2.9
Cc1cc(C)n(CCNC(=O)CN2CCN(c3ccccc3)C2=O)n1	-10.1	-14.1
CCOc1ccccc1/C=C1\C(=O)Nc2ccc(Br)cc21	63.0*	0.6
CCc1onc(C)c1C1CCCN1C(=O)c1cc(C2CC2)on1 (stereo unspecified)	3.6	-1.4
CC(C)(C)c1ccc(O)c(C(C)(C)C)c1O	98.4*	-6.9
COc1ccc(CN2COc3ccc4c(c3C2)OC(=Cc2ccco2)C4=O)cc1OC	53.1*	-14.9
O=C(Cn1cnc2ccc([N+](=O)[O-])cc2c1=O)N1CCOCC1	3.1	-2.0
COc1ccc(/C=C2/C(=O)N(c3ccc(Cl)c(Cl)c3)N=C2C)cc1OC	19.0	-1.6
Cc1cccc(NC2=C(NCCO)C(=O)c3ccccc3C2=O)c1	74.1*	-4.7
O=C1C(=Cc2ccc(Br)cc2)Oc2c1ccc(O)c2CN1CCCC1	34.5	-61.0
Cc1sc2nc(SCC(=O)c3ccc(O)c(O)c3)[nH]c(=O)c2c1C	68.0*	-0.7
O=C(Nc1ccccc1C(=O)O)c1cccc(C(=O)Nc2ccccc2C(=O)O)c1	69.8*	-1.3
CCC(C)NC(=O)CCCC1=NS(=O)(=O)c2ccccc2N1 (stereo unspecified)	-1.0	-1.1
Cc1ccc(S(=O)(=O)N2CC=C(c3cn(C)c4ncccc34)CC2)cc1Cl	64.8*	-1.4
CS(=O)(=O)c1ccc2nc(NC(=O)Cc3ccc(Br)cc3)sc2c1	26.0	-5.1
COc1ccccc1CNS(=O)(=O)c1ccc2[nH]c3c(c2c1)CCCCC3	97.9*	-4.6
c1ccc2c3c([nH]c2c1)CCCC3	36.8	·
COc1ccc(Br)cc1C(=O)Nc1cccc2nsnc12	-9.0	-0.9
COc1cc2c(cc1OC)CN(Cc1cc(OC)c(O)c([N+](=O)[O-])c1)CC2	-0.6	-2.8
COc1ccc(Cl)cc1N(CC(=O)N1CCN(Cc2ccccc2)CC1)S(C)(=O)=O	20.5	-0.7
O=c1/c(=C/C=C/c2ccccc2)sc2nc(-c3cccs3)nn12	52.0*	0.4
CC1=CC(=O)C(C(C)C)=CC1=NS(=O)(=O)c1ccc([N+](=O)[O-])cc1	50.0	-6.4
O=[N+]([O-])c1ccc(N2CCc3ccccc3C2)nc1	9.7	2.0
SMILES	mHTT-CaM PPI inh	Pf apPOL inh
FC(F)(F)Oc1ccc(CSC(=S)N2CCCN(c3ccc(C(F)(F)F)cn3)CC2)cc1	·	4.8
NC(=O)c1ccc(Oc2ccc([N+](=O)[O-])cc2)cc1	-1.7	2.0
Cc1ccc(S(=O)(=O)Nc2cc(S(=O)(=O)O)c(N)c3c2C(=O)c2ccccc2C3=O)cc1	79.0*	3.2
Cc1c(C(=O)Nc2c3c(nn2C(C)(C)C)CSC3)cccc1[N+](=O)[O-]	91.8*	3.3
O=S(=O)(Nc1ccccc1F)c1ccc2[nH]c3c(c2c1)CCCC3	55.6*	-5.8
O=C(Cc1ccc(F)cc1)N1CCCC(COc2ccc(C(=O)N3CCCC3)cc2)C1 (stereo unspecified)	16.5	3.1
CCc1ccc(S(=O)(=O)NCCOc2ccc(F)cc2)s1	-32.4	-3.3
Cc1[nH]c(C(=O)N2CCC(CC(=O)NC(C)CCc3ccccc3)CC2)c(C)c1C (stereo unspecified)	24.5	-1.2
CCCc1[nH]nc(-c2ccccc2)c1NC(=O)C1CC1	12.9	-6.0
Cn1c(NC(=O)c2ccc(Cl)cc2)cc(=O)n(C)c1=O	-13.3	-3.6
O=C(NNC(=S)NC1CCCCC1)c1[nH]ncc1[N+](=O)[O-]	61.0*	·
CC1CCCCN1S(=O)(=O)c1ccc(C(=O)Nc2ccccc2-c2nc3ccccc3[nH]2)cc1 (stereo unspecified)	7.0	-9.5
O=C(NCCn1nc(-c2ccccc2)ccc1=O)c1ccc(-n2cccc2)cc1	63.3*	-6.5
